# This is part of a sample that, as a whole, favours compounds with a hit. Of some 83,000 tested, about 20% had one in any assay.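 Percent growth is the endpoint: 0 to 100 indicates growth inhibition (40 means 60% inhibition), 0 means no net growth, and negative values indicate cell death.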 Active and inactive are the calls of the source. How the source made its calls: active means growth percent below 10; inactive means the rest.
# System: SNB-19 CNS
# Experiment: NCI-60 one-dose screen, 48 h (100 = growth as untreated, 0 = no growth, -100 = all killed)
# Details: 10 µM unless noted
row,SMILES,growth
1,COCCOC(=O)C1=C(C)NC(=S)NC1c1ccc2c(c1)OCO2 (stereo unspecified),100% (inactive)
2,O=S(=O)(Nc1ccc(F)c(Cl)c1)c1ccc(-c2cnc(C3CC3)o2)cc1,49.3% (inactive)
3,NCCN1CCN(c2nccc(-c3ccc4ccccc4c3)n2)CC1,63.9% (inactive)
4,CCCCNc1ccc2c3c1cccc3c(=O)n1c3ccccc3nc21,101% (inactive)
5,O=C1O[C@H]([C@H](O)CO)C(O)=C1O,95.8% (inactive)
6,Cc1ccc2cnc(N)c(C#Cc3cncc(C(=O)Nc4ccc(CN5CCN(C)CC5)c(C(F)(F)F)c4)c3)c2c1,-99.1% (active)
7,CC#Cc1nc2ccccc2c(=O)[nH]1,123% (inactive)
8,COc1cc2c(cc1O)CCc1cc(O)cc(OC)c1-2,98% (inactive)
9,CCCCCCCCCCCCS(=O)CC(C)O (stereo unspecified),98.6% (inactive)
10,COc1ccc(/C=C2\N=C3Sc4cc(Cl)ccc4C(=O)N3C2=O)cc1,101% (inactive)
11,O=C1C(Cl)=C(Cl)C(=O)c2c1nc1n2CCCC1,96.4% (inactive)
12,CN1CCN(Cc2ccc(NC(=O)c3cncc(C#Cc4c(N)ncc5ccc(C#N)cc45)c3)cc2C(F)(F)F)CC1,-79.1% (active)
13,COc1cc(NC(N)=NCC(C)(C)COc2ccc(C(F)(F)F)cc2)cnc1C#N,70.6% (inactive)
14,O=[N+]([O-])c1cccc(-c2nc3sccn3c2-c2ccnc(NCCCNS(=O)(=O)c3ccc(Br)cc3)n2)c1,87.4% (inactive)
15,COc1ccc(-c2nc(Nc3cc(C)[nH]n3)c3ccccc3n2)cc1,53.8% (inactive)
16,Nc1nc2ccc(-c3nc4ccc5[nH]ncc5c4c4c3CCC4)cc2s1,42.6% (inactive)
17,CC[C@@H](C)OC(=O)c1nn(C(C)=O)c2ccccc12,100% (inactive)
18,CCCCCCCCCCCCCCCC[N+]1(CC)CCCC1,-53.9% (active)
19,COc1cc(OC)c(/C=C/c2cc[n+](C)c3ccccc23)c(OC)c1,26.4% (inactive)
20,CC[C@H](Nc1nc(N)nc(C)c1C#N)c1nc2cccc(NCc3ccc(C(=O)NO)cc3)c2c(=O)n1-c1ccccc1,7.28% (active)
21,O=C(CN1CCOCC1)Nc1ccc(Cn2nnc3c2C(=O)c2nnn(Cc4ccc(NC(=O)CN5CCOCC5)cc4)c2C3=O)cc1,-15% (active)
22,COc1ccc2[nH]c(=O)c(/C=C/C(=O)c3ccc(Nc4nccc(-c5ccc6ccccc6c5)n4)cc3)cc2c1,91.9% (inactive)
23,OC(c1cccc(C(F)(F)F)c1)c1cnccc1NC1CCCCCC1 (stereo unspecified),69.3% (inactive)
24,O=c1c2cccc3c(Nc4ccccn4)ccc(c32)c2nc3ccccc3n12,89.9% (inactive)
25,CC(C)[C@@H]1CC[C@]2(C(=O)NCCCCN=C(N)N)CC[C@]3(C)[C@H](CC[C@@H]4[C@@]5(C)CCC(=O)C(C)(C)[C@@H]5CC[C@]43C)[C@@H]12,41.9% (inactive)
26,CC(C)(C)n1cc(-c2ccnc(NCCCNS(=O)(=O)c3cccc4ccccc34)c2)c(-c2cccc(O)c2)n1,56% (inactive)
27,COc1ccc(-c2cc(=O)[nH]c3c(OC)c4ccccc4c(OC)c23)cc1,50.5% (inactive)

# System: U251 CNS
# Experiment: as above
# Details: 10 µM unless noted
row,SMILES,growth
1,CCN(CC)Cc1cc(Nc2c3ccc(Cl)cc3nc3c(C)cccc23)ccc1O,-62.4% (active)
2,N#Cc1ccc(NC(=O)Nc2ccc(Cc3ccc(NC(=O)Nc4ccc(C#N)cc4)cc3)cc2)cc1,34.4% (inactive)
3,O=C1O[C@H]([C@H](O)CO)C(O)=C1O,101% (inactive)
4,CCC(=O)OCc1cccc(OC)c1,93.2% (inactive)
5,Cc1ccc2cnc(N)c(C#Cc3cncc(C(=O)Nc4ccc(CN5CCN(C)CC5)c(C(F)(F)F)c4)c3)c2c1,-89.5% (active)
6,CN1CCN(Cc2ccc(NC(=O)c3cncc(C#Cc4c(N)ncc5ccc(C#N)cc45)c3)cc2C(F)(F)F)CC1,-69.4% (active)
7,Nc1nc(SCc2ccccc2)c2ncn(C3CCCC3)c2n1,-25.9% (active)
8,COc1cc(NC(N)=NCC(C)(C)COc2ccc(C(F)(F)F)cc2)cnc1C#N,59.9% (inactive)
9,CCCCCCCCCCCCCCCC(=O)OCC1OC(n2cnc3c(=S)nc(N)[nH]c32)C(OC(=O)CCCCCCCCCCCCCCC)C1OC(=O)CCCCCCCCCCCCCCC (stereo unspecified),83.7% (inactive)
10,O=C1Nc2c(ccc(Cl)c2Cl)/C1=C/c1cc(Br)c(O)c(Br)c1,66.2% (inactive)
11,Cc1cc(Cl)ccc1Nc1nc(C(F)(F)F)ccc1C(=O)N/N=C/c1ccc(F)cc1,3.86% (active)
12,COc1ccc(C(=O)COc2ccc(/C=C3\Oc4ccc(Cl)cc4C3=O)cc2)cc1,96.7% (inactive)
13,CC[C@@H](C)OC(=O)c1nn(C(C)=O)c2ccccc12,99.4% (inactive)
14,CCN(CC)c1ccc(/C=C/C2=[N+](C)c3ccccc3C2(C)C)cc1,13.8% (inactive)
15,CNC(=O)c1cc(Oc2ccc3nc(NC(=O)Nc4ccc(CN5CCOCC5)c(C(F)(F)F)c4)sc3c2)ccn1,22.2% (inactive)
16,CC(C)[C@@H]1CC[C@]2(C(=O)NCCCCN=C(N)N)CC[C@]3(C)[C@H](CC[C@@H]4[C@@]5(C)CCC(=O)C(C)(C)[C@@H]5CC[C@]43C)[C@@H]12,30.8% (inactive)
17,Cc1ccc2c(c1)n([O-])c1cc(Cl)ccc1[n+]2=O,110% (inactive)
18,CC(C)(C)n1cc(-c2ccnc(NCCCNS(=O)(=O)c3cccc4ccccc34)c2)c(-c2cccc(O)c2)n1,27% (inactive)
19,COc1ccc(-c2cc(=O)[nH]c3c(OC)c4ccccc4c(OC)c23)cc1,23.8% (inactive)
